Results filed as inconclusive are left out. A number with no mark means an inactive call. The call rests on the fitted dose curve; in most records, active means well fitted cell-killing curve with a large enough effect in the repeat runs; inconclusive means weak or mixed curves, or effect the other way; inactive means no such curve, though single readings can be large or run the other way.
Assay: qHTS assay to identify small molecule antagonists of the progesterone receptor (PR) signaling pathway - cell viability counter screen (AID 1346798); further: nearly all actives have a fitted effect of over 50% in size
Conditions: PR-UAS-bla HEK293T viability, CellTiter-Glo luminescence, 16 h; series mostly up to 92.4 µM; activity change, negative = cytotoxicity: at the top concentration
In short: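 Cytotoxicity read as CellTiter-Glo luminescence (30 min, room temperature) in the same wells as the beta-lactamase readout. HEK293T PR-UAS-bla cells in charcoal-stripped 2% FBS received compound and R5020, then 16 h at 37C, 5% CO2.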
On the % scale 0 is the no-effect control and ±100 the full control effect.

Row | Structure (SMILES) | activity change, negative = cytotoxicity
1 | CC(C)=CC(=O)O | 24%
2 | O=C(O)c1ccccc1S | 1.22% [at 42.5 µM]
3 | C=CCSCC1Nc2cc(Cl)c(S(N)(=O)=O)cc2S(=O)(=O)N1 (configuration not stated) | -1.71% [at 42.5 µM]
4 | CCCCc1ccc(N)cc1 | 11.8%
5 | CC(C)COC(=O)c1ccccc1O | 16.5%
6 | CCCCCCCCCCCCCCC | -13.8%
7 | O=[N+]([O-])c1ccc(CCO)cc1 | 7.21%
8 | CCN(CC)S(=O)(=O)c1ccc(C(=O)O)cc1 | 7.88% [at 42.5 µM]
9 | Nc1ccn(C2CO[C@H](CO)O2)c(=O)n1 (some centres not stated) | -10.9% [at 42.5 µM]
10 | COC(C(=O)O)c1ccccc1 (configuration not stated) | 2.27%
11 | CCCCCCC(CCCCCCCCCCC(=O)OCC(COC(C)=O)OC(C)=O)OC(C)=O (configuration not stated) | 2.1% [at 42.5 µM]
12 | NCC[C@H](O)C(=O)N[C@@H]1C[C@H](N)[C@@H](O[C@H]2O[C@H](CN)[C@@H](O)[C@H](O)[C@H]2O)[C@H](O)[C@H]1O[C@H]1O[C@H](CO)[C@@H](O)[C@H](N)[C@H]1O | 0.454% [at 0.348 µM]
13 | NC(=O)c1ncn([C@@H]2O[C@H](CO)[C@@H](O)[C@H]2O)c1N | -1.38% [at 42.5 µM]
14 | CCCc1ccccc1O | 4.42%
15 | CO | 11.8%
16 | C=CCOCC(O)CS(=O)(=O)O (configuration not stated) | 10.8%
17 | Nc1ncnc2c1ncn2Cc1c(F)cccc1Cl | -0.34% [at 42.5 µM]
18 | NC(=O)CCCCC1CCSS1 (configuration not stated) | -0.913% [at 42.5 µM]
19 | CC(C)c1ccc2oc3nc(N)c(C(=O)O)cc3c(=O)c2c1 | 1.45% [at 42.5 µM]

Row | Structure (SMILES) | activity change, negative = cytotoxicity
20 | Fc1ccccc1-c1ccccc1 | 13.7%
21 | CC(C)N1C(=O)c2ccccc2C1=O | 19.1%
22 | O=S(=O)(O)c1ccccc1O | 1.01%
23 | COC(=O)CCCCCCCCC(=O)OC | 10.4%
24 | c1ccc(CCCc2ccccn2)cc1 | -2.54%
25 | O=C(O)c1ccc[n+]([O-])c1 | -4.22% [at 42.5 µM]
26 | NS(=O)(=O)c1cc2c(cc1Cl)NC(CSCc1ccccc1)=NS2(=O)=O | 1.21% [at 42.5 µM]
27 | c1ccc2cnncc2c1 | -1.62%
28 | CC1=CC(=O)CCC1 | -3.84%
29 | CN(C)N=Nc1ccccc1 | 3.78%
30 | NC(=S)Nc1cccc2ccccc12 | -13.4% [at 8.39 µM]
31 | CC(C)c1cccc(O)c1 | 13.7%
32 | NC(N)=NS(=O)(=O)c1ccc(N)cc1 | 3.19% [at 42.5 µM]
33 | CCCCCCCCN(C)CCCCCCCC | -21.3%
34 | CC1(C)SC(C)(C)SC(C)(C)S1 | -1.75%
35 | NCCN1CCNC1=O | -26.6%
36 | CCCCCCCCCCC1CO1 (configuration not stated) | -2.04%
37 | C=CCOc1nc(OCC=C)nc(OCC=C)n1 | 5.74%

From PubChem BioAssay (Tox21)
